Source: PubChem
The list is not random: actives were taken first. Their share in the collection is about 0.9%.
SRC2 TRFRET art: flags TR-FRET format artefacts in PPARgamma SRC-2 recruitment agonist screen; TR-FRET artefact counter-screen; active compounds read high; TR-FRET ratio at 8 µM; 200,000 tested, 0.4% active; in the data active = TR-FRET ratio above about 2000
SRC3 TRFRET art: flags TR-FRET format artefacts in PPARgamma SRC-3 recruitment agonist screen. TR-FRET artefact counter-screen, PPARgamma/SRC-3 format; active compounds read high. TR-FRET ratio at 8 µM. 99,000 tested, 0.39% active; in the data active = TR-FRET ratio above about 2000
PPARg SRC1 recr: agonists of human PPARgamma SRC-1 coactivator recruitment; activation, % at 8 µM; AID 631; PPARgamma-SRC-1 coactivator recruitment biochemical assay; P37231; 200,000 tested, 0.41% active; in the data active = activation above about 19%
PPARg SRC-3 ag: promotes SRC-3 coactivator recruitment by human PPARgamma; P37231; AID 731; activation, % at 8 µM; biochemical PPARgamma/SRC-3 coactivator recruitment assay; 200,000 tested, 0.26% active; in the data active = activation above about 23%
PPARg SRC-2 ag: PPARgamma-driven SRC-2 recruitment agonism; P37231; PPARgamma LBD-SRC-2 recruitment, biochemical; activation, % at 8 µM; 200,000 tested, 0.34% active; AID 1032
SRC1 TRFRET art: TR-FRET artefact, counter-screen to PPARgamma/SRC-1 agonist assay | TR-FRET detection artefact counter-screen, emission ratio; active compounds read high | TR-FRET ratio at 8 µM | AID 1051 | 99,000 tested, 0.34% active; in the data active = TR-FRET ratio above about 2300
PPARg SRC2 conf: confirmation of agonists of SRC-2 recruitment by human PPARgamma; biochemical SRC-2 recruitment by PPARgamma; AID 1297; activation, % at 8 µM; 790 tested, 52% active; shares compounds with PPARg SRC-3 ag
PPARg SRC1 conf: confirmation of agonists of SRC-1 recruitment by human PPARgamma; shares compounds with PPARg SRC-3 ag; PPARgamma–SRC-1 coactivator recruitment biochemical assay; activation, % at 8 µM; 790 tested, 43% active; AID 1300; in the data active = activation above about 20%
PPARg SRC3 ag: confirmation of agonists of SRC-3 recruitment by human PPARgamma | shares compounds with PPARg SRC-3 ag | biochemical PPARgamma-SRC-3 coactivator recruitment, agonist mode | activation, % at 8 µM | 790 tested, 29% active | AID 1301; in the data active = activation above about 24%
Numbers stand for hits. Cut-off read from the data, not from the text of the source, unless noted: active = activation above about 22%; inactive = the rest.

For Cc1cc(C)n(-c2ccc(C(=O)OCC(=O)c3ccc(Br)s3)cc2)n1 the results were SRC2 TRFRET art 3035, PPARg SRC1 recr 20.5, PPARg SRC-3 ag 35.6, PPARg SRC-2 ag 27.6, PPARg SRC2 conf 29.5, PPARg SRC1 conf 22.0 and PPARg SRC3 ag inactive.
`O=C(COc1ccc2ccccc2c1)NCCNC(=O)COc1ccc2ccccc2c1` gave SRC2 TRFRET art 2532, PPARg SRC1 recr 38.1, PPARg SRC-3 ag 46.9, PPARg SRC-2 ag 39.1, PPARg SRC2 conf 52.5, PPARg SRC1 conf 47.8 and PPARg SRC3 ag 34.3.
Screening O=c1c(O)c(-c2ccc(O)cc2O)oc2cc(O)cc(O)c12 returned SRC2 TRFRET art inactive, SRC3 TRFRET art inactive, PPARg SRC1 recr 23, PPARg SRC-3 ag inactive, PPARg SRC-2 ag inactive, SRC1 TRFRET art inactive, PPARg SRC2 conf inactive, PPARg SRC1 conf inactive and PPARg SRC3 ag inactive.
Cc1ccc(NC(=S)Nc2ccc(C(C)C)cc2)cc1S(=O)(=O)N1CCCCCC1 was read as SRC2 TRFRET art inactive, SRC3 TRFRET art inactive, PPARg SRC1 recr inactive, PPARg SRC-3 ag inactive, PPARg SRC-2 ag inactive and SRC1 TRFRET art inactive.
COC(=O)CNC(=O)CSc1nnc(C)c(=O)[nH]1 was read as SRC2 TRFRET art inactive, SRC3 TRFRET art inactive, PPARg SRC1 recr inactive, PPARg SRC-3 ag inactive, PPARg SRC-2 ag inactive and SRC1 TRFRET art inactive.
Screening COc1ccc(CC(=O)Nc2nc(-c3cc(OC)ccc3OC)cs2)cc1 returned SRC2 TRFRET art inactive, SRC3 TRFRET art inactive, PPARg SRC1 recr inactive, PPARg SRC-3 ag inactive, PPARg SRC-2 ag inactive and SRC1 TRFRET art inactive.
Screening CCOC(=O)C1CCCN(S(=O)(=O)c2cc(Br)cc3c2N(C(=O)C2CC2)CC3)C1 (stereo not given) returned SRC2 TRFRET art inactive, SRC3 TRFRET art inactive, PPARg SRC1 recr 26, PPARg SRC-3 ag inactive, PPARg SRC-2 ag inactive and SRC1 TRFRET art inactive.
COc1ccc(Oc2nc3ccccc3n(C)c2=O)cc1 was read as SRC2 TRFRET art inactive, PPARg SRC1 recr inactive, PPARg SRC-3 ag inactive and PPARg SRC-2 ag inactive.
For COc1ccc(C(=O)Nc2cccc3c2C(=O)NC3=O)cc1S(=O)(=O)N1CCOCC1 the results were SRC2 TRFRET art inactive, PPARg SRC1 recr 20.9, PPARg SRC-3 ag inactive, PPARg SRC-2 ag inactive, PPARg SRC2 conf inactive, PPARg SRC1 conf inactive and PPARg SRC3 ag inactive.
Screening Fc1ccc(-c2nnsc2Sc2ccccn2)cc1 returned SRC2 TRFRET art 3478, SRC3 TRFRET art 6319, PPARg SRC1 recr inactive, PPARg SRC-3 ag 58.1, PPARg SRC-2 ag 145.1, SRC1 TRFRET art inactive, PPARg SRC2 conf 34.5, PPARg SRC1 conf 34.6 and PPARg SRC3 ag inactive.
`CN(C)c1ccc(/C=C/C=C2/SC(=S)N(c3ccccc3)C2=O)cc1` gave SRC2 TRFRET art inactive, PPARg SRC1 recr 19.8, PPARg SRC-3 ag inactive, PPARg SRC-2 ag inactive, PPARg SRC2 conf 30.2, PPARg SRC1 conf 21.3 and PPARg SRC3 ag inactive.
Screening COc1ccc(-c2sc(NC(C)=O)nc2-c2ccccc2)cc1 returned SRC2 TRFRET art inactive, SRC3 TRFRET art inactive, PPARg SRC1 recr inactive, PPARg SRC-3 ag inactive, PPARg SRC-2 ag inactive and SRC1 TRFRET art inactive.
`Cc1ccc(CNC(=O)C(=O)Nc2nccs2)cc1` gave SRC2 TRFRET art inactive, SRC3 TRFRET art inactive, PPARg SRC1 recr inactive, PPARg SRC-3 ag inactive, PPARg SRC-2 ag inactive and SRC1 TRFRET art inactive.
`O=C(O)CCC(=O)Nc1cccc(C(=O)Nc2ccc(Br)cc2)c1` gave SRC2 TRFRET art inactive, SRC3 TRFRET art inactive, PPARg SRC1 recr inactive, PPARg SRC-3 ag inactive, PPARg SRC-2 ag inactive and SRC1 TRFRET art inactive.
For CC(C)C1Cc2c(C#N)c(N)sc(=S)c2CO1 (stereo not given) the results were SRC2 TRFRET art 2315, PPARg SRC1 recr 33.0, PPARg SRC-3 ag 47.2, PPARg SRC-2 ag 39.0, PPARg SRC2 conf inactive, PPARg SRC1 conf inactive and PPARg SRC3 ag inactive.
